PubChem BioAssay AID463173 (ICCB-Longwood Screening Facility, Harvard Medical School, 2010)
Among all 52,000 compounds or so, about 4,300 (8.3%) were called active. For the sample, actives were picked, then their nearest neighbours and some compounds at random. A number with no mark means an inactive call. Rule as the data show it: active = survival mostly below about 52% (no sharp cut-off); inactive = mostly above about 56%.

What follows are compounds tested on DeltatarO mutant (assay: S. aureus survival, RN4220 and DeltatarO strains – OD600, teichoic acid synthesis inhibitors, primary screen (AID 463173)). Conditions: S. aureus RN4220 wild type/DeltatarO growth, OD600, 18 h, stronger effect = lower value, screened at 18.75 µg/mL (by protocol).

Compound	survival
O=C1c2[nH]nc(-c3ccccc3O)c2C(c2ccc(Cl)cc2)N1Cc1ccco1 (stereo unspecified)	-1% (active)
Cc1ccc(CNC(=O)c2ccc3oc(=O)n(Cc4ccccc4)c3c2)cc1	64%
Cc1nn(-c2ccccc2)c(OC(=O)C(C)C)c1Sc1ccc(Cl)cc1	36% (active)
O=C(O)CSc1c[nH]c2ccccc12	84%
COc1ccc(CCNS(=O)(=O)c2ccc(N3CCCCS3(=O)=O)cc2)cc1	79%
N#Cc1nc(COc2ccccc2Cl)oc1NCCc1ccccc1	48%
CCCOc1ccccc1-c1nc(SCC(=O)c2ccccc2)n[nH]1	109%
Cc1ccc(NC(=O)CSc2nc3n[nH]c(C)c3c(=N)n2-c2ccccc2C)cc1C	77%
CCc1cc(=O)oc2c(C)c3c(cc12)CN(CCc1ccccc1OC)CO3	51%
COc1ccc(C(CC(=O)Nc2cc(OC)c(OC)c(OC)c2)N2Cc3ccccc3C2=O)cc1 (stereo unspecified)	57%
Cc1cccc(NC(=O)Nc2cccs2)c1C	93%
Cc1ccc(C)c(N2CCN(S(=O)(=O)c3ccc4c(c3)CC(=O)N4C)CC2)c1	125%
CCCCN(C(=O)C1CCC1)c1nnc(-c2ccncc2)s1	96%
Cc1ccc(-c2nnc(SCc3ccccc3C)o2)cc1	-5% (active)
CCN(CC)c1cc(C)c2cc(NC(=O)c3cccc(OC)c3OC)ccc2n1	95%
CCc1ccc(OCC(=O)Nc2ccc(Cl)c(-c3nc4cc(C)cc(C)c4o3)c2)cc1	35% (active)
CCOC(=O)c1ccc(NS(=O)(=O)c2cn(C)c(C)n2)cc1	69%
COC(=O)C1(CO)NC(c2ccccc2F)C2C(=O)N(c3ccccc3)C(=O)C21 (stereo unspecified)	86%
COCCc1nn2c(=O)cc(COC(=O)c3ccco3)nc2s1	92%
COc1cccc(-c2cc(C(=O)Nc3c(C)nn(Cc4ccccc4Cl)c3C)no2)c1	34% (active)
CCc1ccc(NC(=O)Cn2nnc(C(=O)NCCc3ccccc3)c2N)cc1	99%
Cc1c(Cl)cccc1N1C(N)=C(C#N)C(c2cc(CN3CCOCC3)cs2)C2=C1CCCC2=O (stereo unspecified)	128%

Compound	survival
COC(=O)C(NC(=O)CC(C)C)(Nc1nc2c(s1)CCCC2)C(F)(F)F (stereo unspecified)	120%
COc1ccc(C(=O)c2sc3nc(-c4ccc(F)cc4)ccc3c2N)cc1	81%
Cc1cccc(OC2CCS(=O)(=O)C2)c1 (stereo unspecified)	87%
Cc1cccc(-c2nc(CN3CCCC(C(=O)NCCc4ccc(Cl)cc4)C3)c(C)o2)c1 (stereo unspecified)	34% (active)
O=C(Nc1cccc(C(F)(F)F)c1)C1CCN(S(=O)(=O)c2cccc3nsnc23)CC1	81%
CCc1ccccc1NC(=O)c1nc(-c2ccncc2)no1	46%
COc1ccc(CNC(=O)c2cnc3sc(N4CCCCCC4)nn3c2=O)cc1	101%
COc1ccccc1N1CCN(C(=O)Cn2ncc3c2-c2cc(C)ccc2OC3)CC1	58%
CCOc1ccc(-n2c(SCC(=O)c3ccccc3)nc3c([nH]c4ccccc43)c2=O)cc1	131%
Fc1cccc(-c2nnn3c2nc(NC2CCCCC2)c2ccccc23)c1	59%
COc1ccc(NC(=O)Cn2c(=O)oc3cc(S(=O)(=O)NC4CCCC4)ccc32)cc1OC	93%
Cc1nc(S(=O)(=O)N2CCN(c3ccccc3F)CC2)cn1C	117%
O=C(c1cccs1)N(Cc1nc2sc3c(c2c(=O)[nH]1)CCCC3)C1CCCC1	45% (active)
CCCC(=O)N(c1ccc2oc(-c3ccccc3)c(C(=O)OCC)c2c1)S(=O)(=O)c1ccc(C)cc1	140%
COc1ccc(CCNC(=O)C2COc3ccccc3O2)cc1 (stereo unspecified)	89%
Cc1ccccc1NC(=O)CSc1nc2c(c(=O)n(C)c(=O)n2C)n1Cc1ccccc1F	56%
CCC(C)NC(=O)c1c(-c2ccccc2)c(-c2ccccc2)nn(C)c1=O (stereo unspecified)	50%
COc1ccccc1Nc1nn2c(=O)c3ccc(C(=O)NCCCOC(C)C)cc3nc2s1	71%
Cc1ccccc1CNC(=O)CCCn1c(=O)c2cccn2c2cccnc21	114%
CCOc1ccccc1NC(=O)c1c(NC(=O)Cc2ccc(OC)cc2)sc2c1CCC2	61%
O=C(Nc1nc2c(F)cccc2s1)c1ccc(S(=O)(=O)N2CCCc3ccccc32)cc1	102%
Cc1cc2c(cc1S(=O)(=O)N(CCN(C)C)Cc1ccccc1)OCC(=O)N2	102%

Compound	survival
O=C1CN(C(=O)COc2ccc(Cl)cc2)C(c2ccccc2)c2cc(Br)ccc2N1 (stereo unspecified)	60%
Cc1ccccc1C(=O)Nc1cccc(-c2nc3cccnc3s2)c1	81%
COc1ccc(CC(=O)NCc2ccc3c(c2)CCN3C(=O)c2ccc(Cl)cc2)cc1OC	86%
CCc1nc2ccccc2n2c(-c3ccccc3)c3c(=O)n(C)c(=O)n(C)c3c12	75%
Cc1ccc(-n2nnc(-c3nsc(NC(=O)c4ccccc4C)n3)c2C)cc1Cl	134%
CCCN(CCC)CN1C(=O)S/C(=C/c2ccc(N(CC)CC)cc2)C1=O	68%
COc1ccccc1NC(=O)C1CCCN(c2nnc(C)c3c(C)n(-c4ccccc4)nc23)C1 (stereo unspecified)	84%
Cc1[nH]n2c(=O)cc(-c3ccccc3Cl)nc2c1-c1ccccc1	-3% (active)
CC(C)OCCCN(Cc1ccco1)C(=O)c1cc2c(s1)-c1ccccc1OC2	-5% (active)
Cc1oc2ncn(C)c(=O)c2c1C(=O)Nc1ccc(F)cc1	72%
O=C(C1CCN(c2nc3ccccc3[nH]2)CC1)N1CCN(c2ccccc2)CC1	89%
Cc1ccc(CN(Cc2ccco2)c2cnc(S(C)(=O)=O)nc2C(=O)Nc2ccc(Br)cc2)o1	105%
CC(C)OCCCNC(=O)c1ccc2c(c1)N(Cc1c(F)cccc1Cl)C(=O)c1ccccc1S2	76%
COc1ccccc1CNC(=O)CCNS(=O)(=O)c1ccc2c(c1)CCCC(=O)N2	60%
Cc1ccc(CCNC(=O)C2CCCN(c3nnc(C)c4c(C)n(-c5ccccc5)nc34)C2)cc1 (stereo unspecified)	80%
CCCOc1cccc(C(=O)N(Cc2cc(OC)c(OC)c(OC)c2)C2CCS(=O)(=O)C2)c1 (stereo unspecified)	43% (active)
Cc1ccc(-c2cn3c(n2)sc2cc(C(=O)N4CCCCC4)ccc23)cc1	79%
COc1ccc(N2CCN(C(=O)c3ccc4c(c3)N(Cc3cccc(Cl)c3)C(=O)c3ccccc3S4(=O)=O)CC2)cc1	83%
COc1ccc(Nc2cc(C)c3cc(NC(=O)c4cc(OC)cc(OC)c4)ccc3n2)cc1	94%
CCCCC(=O)Nc1cc(-c2cn3cccnc3n2)ccc1C	102%
Cn1nnnc1SCC(=O)N1CCCc2ccccc21	81%
COc1ccc(Nc2cc(C)c3ccccc3n2)cc1	96%

Compound	survival
CSc1nc2c([nH]c3ccccc32)c(=O)n1-c1ccc(C)cc1	87%
Cc1ccc(C(C)C)c(OCC(=O)Nc2ccc(-c3nc4ncccc4o3)cc2C)c1	54%
CCCCOc1ccc(C(C)NC(=O)c2cccc(Nc3nc4ccccc4n4nnnc34)c2)cc1 (stereo unspecified)	67%
COc1ccc(Cl)cc1NC(=O)Cn1c(=O)c(-c2ccccc2NC(C)=O)nc2ccccc21	103%
O=C(/C(=C\c1ccc(F)cc1)n1ccccc1=O)N1CCCC1	102%
Cc1[nH]n(-c2ccccc2)c(=O)c1/C=N/NC(=O)c1ccccc1	50%
COCCNC(=O)CSc1cn(CC(=O)N2CCCCCC2)c2ccccc12	73%
CCC(Oc1ccccc1)C(=O)Nc1nccs1 (stereo unspecified)	79%
Clc1cccc(N2CCN(c3ncnc4c3nc3n4CCCCC3)CC2)c1	11% (active)
COc1cccc(COC(=O)c2nn(-c3ccccc3)nc2N)c1	15% (active)
O=C(NCCS(=O)(=O)N1CCN(c2ccc(F)cc2)CC1)C(c1ccccc1)c1ccccc1	113%
COc1cc2c(-c3cc(Br)ccc3O)nc3c(c(C)nn3-c3ccccc3)c2cc1OC	77%
Cc1ccc(-n2c(=O)c3c(cnn3C)n(CC(=O)Nc3cccc(Cl)c3)c2=O)cc1	55% (active)
CCCC1=Nc2cc(C(=O)NC3CCCC3)ccc2Sc2ccc(C)cc21	46% (active)
O=C(Nc1cccc(C(=O)OCc2cc(=O)n3nc(C4CC4)sc3n2)c1)c1ccc(F)cc1	70%
Cc1cccc(NC(=O)CSc2ccc(-c3sc(-c4ccccc4)nc3C)nn2)c1C	33%
CCc1ccc(-n2c(=O)c3c4c(sc3n(Cc3ccc(C)cc3)c2=O)CCC4)cc1	132%
COc1ccc(N2CCN(CNC(=O)c3ccccc3)CC2)cc1	95%
COc1ccc(-c2cc(-c3ccccc3)nc(SCC(=O)Nc3ccccc3F)c2C#N)cc1	140%
O=C(Nc1ccccn1)c1cccs1	109%
